Results on 46 compounds are retold here after PubChem BioAssay AID686996 (Broad Institute, 2013).

SMILES strings stand for the structures. Values joined by “and” are separate entries in the source; they are usually repeats but may differ in a detail not shown here. Equal values may be shown once. Hit rate of the full screen: of about 350,000 compounds, about 1,900 (0.54%) were called active.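 Rule for the calls: active = mean inhibition across replicates at least about 35%, with every replicate also reaching that limit (limit read from the data); inconclusive = only one of the two criteria met; inactive = neither criterion met.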 For the sample, actives were picked, then their nearest neighbours and some compounds at random. The source holds several records for some structures; these can differ, active in one and inactive in another.

Usually inhibition stands for the relative decrease from the control value, in per cent.

In the assay the target is Caspase-6 (Homo sapiens) (UniProt P55212). Kind of assay: inhibition of CASP6 peptide cleavage – biochemical, VEID-R110 fluorescence, single point, set 2, primary screen (AID 686996).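 Note: 0% = median of neutral control wells and 100% = no fluorescence left.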 The following applies: purified caspase-6, Z-VEID-R110 cleavage fluorescence; at 12.5 µM; stronger effect = higher value.
Sequence of Caspase-6 (Homo sapiens) (P55212 24-179 limits assumed): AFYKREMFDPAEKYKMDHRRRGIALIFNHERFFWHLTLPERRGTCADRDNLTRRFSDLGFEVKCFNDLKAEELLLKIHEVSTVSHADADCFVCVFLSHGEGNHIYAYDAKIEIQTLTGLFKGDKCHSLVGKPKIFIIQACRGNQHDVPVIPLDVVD
Sequence of Caspase-6 (Homo sapiens) (P55212 194-293 limits assumed): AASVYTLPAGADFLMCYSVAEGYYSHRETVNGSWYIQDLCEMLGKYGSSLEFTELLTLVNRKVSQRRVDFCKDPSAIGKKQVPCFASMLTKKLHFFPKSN
On to `CC=Cc1ccc2n(c1=O)C[C@@H]1[C@@H](CO)[C@H](C(=O)NCCc3ccccc3)N(C(C)=O)[C@H]21` (mixture of isomers), for which the inhibition was 61.2% (active).

Regarding `COc1ccc(C=Nc2cccc3ncccc23)cc1`, the inhibition was 44.7% (active).

Turning to `COc1ccc(C#Cc2cccc(-c3nc(C(=O)O)cc4c3[C@@H](CCO)N(S(=O)C(C)(C)C)C4)c2)cc1OC` (stereo partly specified), the inhibition was 35.2% (active).

`Cc1noc(C)c1S(=O)(=O)N(C)C[C@@H]1Oc2ccc(NC(=O)Cn3cnnn3)cc2CC(=O)N([C@@H](C)CO)C[C@@H]1C`: the inhibition is 2.4% (inactive).

For the compound `O=C(Nc1ccc(F)cc1)N[C@@H]1CC[C@H](CC(=O)N2CCCCC2)O[C@H]1CO`, the inhibition is 1.55% (inactive).

With `O=C(Nc1ccc2c(c1)OCO2)C1CC1(Cl)Cl` (stereo unspecified), the inhibition is -1.32% (inactive).

Regarding `CCO[C@@H]1OC(C(=O)N2CCOCC2)=C[C@H](C)[C@H]1CCCO`, the inhibition was -0.276% (inactive).

Turning to `Cc1ccc(S(=O)(=O)N2CCN(C(=O)COC(=O)CNC(=O)c3ccc(C(C)(C)C)cc3)CC2)c(C)c1`, the inhibition was 53.3% (active).

In the case of `O=C(C[C@H]1CC[C@@H](NC(=O)Nc2ccc(F)cc2)[C@@H](CO)O1)NCCN1CCCC1`, the inhibition is -1.07% (inactive).

Regarding `CCOc1ccc(OCC)c(NC(=O)CCS(=O)(=O)c2ccc(C)cc2)c1`, the inhibition is 0.288% (inactive).

As for `O=C(C[C@H]1CC[C@@H](NC(=O)c2ccncc2)[C@@H](CO)O1)Nc1ccccc1`, the inhibition is 1.11% (inactive).

With `C[C@@H]1CN([C@H](C)CO)C(=O)Cc2cc(NC(=O)CCN3CCOCC3)ccc2O[C@H]1CN(C)C`, the inhibition was 0.558% (inactive).

On to `CCN1[C@@H]2Cn3c(ccc(C4=CCCCC4)c3=O)[C@H]1[C@@H](C(=O)N1CCCCC1)[C@@H]2CO`, for which the inhibition is 1.04% (inactive).

Turning to `C[C@H](CO)N1C[C@H](C)[C@H](CN(C)S(C)(=O)=O)Oc2ccc(NC(=O)CCCN(C)C)cc2C1=O`, the inhibition was -7.82% (inactive).

Consider `COc1ccc(OC)c(NC(=O)Cc2cccs2)c1`, for which the inhibition was 25.5% (inactive).

Take `CCO[C@H]1OC(C(=O)N2CCCCCCC2)=C[C@@H](c2ccc(C(F)(F)F)cc2)[C@@H]1CCCO`: the inhibition is -1.98% (inactive) and 3.38% (inactive).

`COC(=O)c1cccc(NC(=O)c2cccc(N3C(=O)CCC3=O)c2)c1`: the inhibition is 45% (active).

As for `Cc1nc2ccccc2c(=O)n1-c1ccc(F)c(NC(=O)c2cccs2)c1`, the inhibition was -0.817% (inactive).

As to `CCN1CCN(C(=O)C2CCN(S(=O)(=O)c3cc(Cl)ccc3Cl)CC2)CC1`, the inhibition is -3.59% (inactive).

`COc1ccc(S(=O)(=O)Nc2ccc3cn[nH]c3c2)cc1[N+](=O)[O-]`: the inhibition was 9.88% (inactive).

As to `CC1CN(C(=O)c2ccccc2NS(=O)(=O)c2cccc([N+](=O)[O-])c2)CC(C)O1` (stereo unspecified), the inhibition is 0.082% (inactive).

For the compound `O=C(C1=C[C@@H](c2ccccc2)C[C@@H](OCCCCO)O1)N1CCN(Cc2ccccc2)CC1`, the inhibition is -1.99% (inactive).

Turning to `COc1ccc(Cl)cc1NC(=O)CCS(=O)(=O)c1ccc(Br)cc1`, the inhibition was 87.9% (active).

On to `COc1ccc(S(=O)(=O)Nc2ccc3c(c2)CC(=O)N([C@@H](C)CO)C[C@@H](C)[C@@H](CN(C)C)O3)cc1`, for which the inhibition is 2.95% (inactive).

On to `O=C(Cc1ccc(Br)cc1)NCCc1ccccc1`, for which the inhibition is 0.216% (inactive).

`CC(=O)N1CC2(C1)[C@H](c1ccccc1)[C@@H](CO)N2C(=O)Cc1ccccc1`: the inhibition is 0.826% (inactive).

On to `COc1ccc(S(=O)(=O)N(C)C[C@H]2Oc3c(NC(=O)CCCCCC(=O)Nc4ccccc4N)cccc3C(=O)N([C@H](C)CO)C[C@H]2C)cc1`, for which the inhibition is -1.7% (inactive).

For the compound `CCC(=O)N1CCC2(CC1)CN(Cc1ccc(Cl)cc1)[C@@H](CO)c1[nH]c3cc(OC)ccc3c12`, the inhibition is 1.51% (inactive).

In the case of `CCO[C@H]1OC(C(=O)N2CCOCC2)=C[C@@H](c2ccc3c(c2)OCO3)[C@@H]1CCCO`, the inhibition was 38.4% (active) and 1.81% (inactive).

In the case of `COc1ccc2nc(-c3ccccn3)ccc2c1`, the inhibition is -1.05% (inactive).

As for `CO[C@H]1CN(C)C(=O)c2cc(NC(=O)Nc3cccc(F)c3)ccc2OC[C@@H](C)N(C)C[C@@H]1C`, the inhibition is -5.35% (inactive).

For the compound `O=C1C=CCCN1C(=O)/C=C/c1ccc(F)cc1`, the inhibition was 6.28% (inactive).

`C[C@@H]1CN([C@H](C)CO)C(=O)c2cc(NC(=O)Cc3ccccc3)ccc2O[C@@H](C)CCCCO[C@H]1CN(C)C(=O)Cc1ccccc1`: the inhibition was 1% (inactive).

With `COCC#Cc1cnc2c(c1)C(=O)N([C@H](C)CO)C[C@H](C)[C@H](CN(C)C(=O)Nc1ccccc1OC)O2`, the inhibition is 0.658% (inactive).

In the case of `Cc1ccc(S(=O)(=O)N(C)C[C@@H]2Oc3c(NS(C)(=O)=O)cccc3C(=O)N([C@@H](C)CO)C[C@H]2C)cc1`, the inhibition is 0.89% (inactive).

As to `Cc1cccc(-c2ccc(C3[C@@H]4CN(C(=O)Nc5ccc(C(F)(F)F)cc5)C[C@H]3N4)cc2)c1` (stereo partly specified), the inhibition is 17.5% (inactive) and -2.54% (inactive).

For `O=S(=O)(Nc1ccccc1Cl)c1cccc2nsnc12`, the inhibition was 51.3% (active).

Turning to `CC=Cc1ccc2n(c1=O)C[C@@H]1[C@@H](CO)[C@H](C(=O)N(C)C)[C@H]2N1CCc1ccccc1` (mixture of isomers), the inhibition was -1.44% (inactive).

Take `CC(C)n1ncc2c(C(=O)NCc3ccccc3CN(C)C)cc(C3CC3)nc21`: the inhibition is -1.64% (inactive).

For the compound `CC(C)(O)C#Cc1ccc([C@H]2[C@@H](CO)N3CCCCN(C(=O)c4ccncc4)C[C@H]23)cc1`, the inhibition was 1.18% (inactive).

`O=C(O)CSc1ccc(S(=O)(=O)N2CCCC2)cn1`: the inhibition was -0.751% (inactive).

In the case of `C[C@H](O)C#Cc1ccc2c(c1)O[C@@H](CN(C)Cc1cncnc1)[C@H](C)CN([C@H](C)CO)S2(=O)=O`, the inhibition is -2.4% (inactive).

`O=C(Nc1ccc2c(c1)OCCO2)c1ccoc1`: the inhibition is 0.545% (inactive).

Regarding `Cc1nnc(SC(C)C(=O)Nc2ccc(S(=O)(=O)NC3CCCCC3)cc2)s1` (stereo unspecified), the inhibition is 3.47% (inactive).

With `COc1ccc2c3c([nH]c2c1)[C@H](CO)N(Cc1ccc(F)cc1)CC31CCN(Cc2ccccn2)CC1`, the inhibition was -3.59% (inactive).

Consider `O=S(=O)(N[C@H]1CC[C@@H](CCNS(=O)(=O)c2ccccc2Cl)O[C@@H]1CO)c1ccccc1`, for which the inhibition is 1.46% (inactive).
